PubChem BioAssay (NCI)
This is part of a sample that, as a whole, favours compounds with a hit. Of some 83,000 tested, about 20% had one in any assay.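 Treatment: one concentration, 48 hours, 96-well format. Scoring: percent growth, with anything below 10 considered active.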 The source made the active and inactive calls.

Legend:
Test in all cases: NCI-60 one-dose screen, 48 h (100 = growth as untreated, 0 = no growth, -100 = all killed)
Conditions in all cases: 10 µM unless noted
HCT-15 colon = system: HCT-15 colon
HT29 colon = system: HT29 colon
SNB-19 CNS = system: SNB-19 CNS
U251 CNS = system: U251 CNS
PC-3 prostate = system: PC-3 prostate
SK-MEL-5 melanoma = system: SK-MEL-5 melanoma
UACC-62 melanoma = system: UACC-62 melanoma
LOX IMVI melanoma = system: LOX IMVI melanoma
SK-MEL-28 melanoma = system: SK-MEL-28 melanoma
SNB-75 CNS = system: SNB-75 CNS

Measured: growth

CCO/C=N/NC(=O)c1ccncc1
inactive: HCT-15 colon 108% | HT29 colon 101% | SNB-19 CNS 105% | U251 CNS 105% | PC-3 prostate 97.3% | SK-MEL-5 melanoma 104% | UACC-62 melanoma 107% | LOX IMVI melanoma 98.7% | SK-MEL-28 melanoma 108%

COc1ccc2c(c1)NC(=O)CN2c1nc(C)nc2ccccc12
inactive: SNB-19 CNS 34.4% | U251 CNS 16.2% | PC-3 prostate 15.1% | UACC-62 melanoma 35.7% | LOX IMVI melanoma 22% | SK-MEL-28 melanoma 59%
active: HCT-15 colon 9.21% | HT29 colon 3.4% | SK-MEL-5 melanoma -34.8%

O=C(Nc1ccc(I)cc1)c1cccc([N+](=O)[O-])c1O
inactive: HCT-15 colon 18.6% | HT29 colon 28.1% | SNB-19 CNS 16.8% | U251 CNS 10.3% | UACC-62 melanoma 20.8% | SK-MEL-28 melanoma 21.5%
active: PC-3 prostate 7.46% | SK-MEL-5 melanoma -44.1% | LOX IMVI melanoma 8.65%

O=C(COc1ccccc1)N1N=C(c2ccc(Cl)cc2)CC1c1c[nH]c2ccccc12 (stereo not drawn)
inactive: HCT-15 colon 62.1% | HT29 colon 90.4% | SNB-19 CNS 93.3% | U251 CNS 58% | PC-3 prostate 63.2% | SK-MEL-5 melanoma 85.5% | UACC-62 melanoma 70.9% | LOX IMVI melanoma 59.1%

CCCCCCOc1ccc(C2(Cl)c3ccccc3N(C)c3ccccc32)cc1
inactive: HCT-15 colon 44.7% | HT29 colon 35.1% | SNB-75 CNS 63.3% | SNB-19 CNS 47.1% | PC-3 prostate 21.8% | SK-MEL-5 melanoma 33.2% | SK-MEL-28 melanoma 24.5%
active: LOX IMVI melanoma -33.8%

O=C(CN1CCN(c2cc3c(cc2F)c(=O)c(C(=O)O)cn3C2CC2)CC1)Nc1ccc(C(=O)/C=C/c2ccc(Cl)cc2)cc1
inactive: HCT-15 colon 111% | HT29 colon 106% | SNB-19 CNS 92.9% | U251 CNS 99% | PC-3 prostate 91.7% | SK-MEL-5 melanoma 96.8% | UACC-62 melanoma 93.1% | LOX IMVI melanoma 78.9% | SK-MEL-28 melanoma 96.5%

O=[N+]([O-])c1cccc(-c2cc(-c3cc(Br)ccc3O)[nH]n2)c1
inactive: HCT-15 colon 15.6% | HT29 colon 48.3% | SNB-19 CNS 25.4% | U251 CNS 17.9% | PC-3 prostate 13% | UACC-62 melanoma 15.2%
active: SK-MEL-5 melanoma 6.28% | LOX IMVI melanoma 6.51%

COc1ccc(-n2cnc3c(sc4ncc(Cl)cc43)c2=O)cc1
inactive: HCT-15 colon 101% | HT29 colon 79.3% | SNB-19 CNS 108% | U251 CNS 74.7% | PC-3 prostate 83.1% | SK-MEL-5 melanoma 99.1% | UACC-62 melanoma 109% | LOX IMVI melanoma 58% | SK-MEL-28 melanoma 102%

O=[N+]([O-])c1c(S(=O)(=O)O)cc2cc(S(=O)(=O)O)ccc2c1[N+](=O)[O-]
inactive: HCT-15 colon 101% | HT29 colon 103% | SNB-19 CNS 108% | PC-3 prostate 100% | SK-MEL-5 melanoma 100% | UACC-62 melanoma 97% | LOX IMVI melanoma 94.3% | SK-MEL-28 melanoma 103%

O=C(Cc1c(F)cccc1Cl)Nc1ccc(S(=O)(=O)Nc2ncccn2)cc1
inactive: HCT-15 colon 104% | HT29 colon 120% | SNB-19 CNS 96% | U251 CNS 105% | PC-3 prostate 100% | SK-MEL-5 melanoma 100% | UACC-62 melanoma 107% | LOX IMVI melanoma 92.9% | SK-MEL-28 melanoma 122%

O=C1NC(Cc2c[nH]c3ccccc23)C(=O)N1Cc1ccc(Cl)cc1 (stereo not drawn)
inactive: HCT-15 colon 99.6% | HT29 colon 105% | SNB-75 CNS 90.1% | SNB-19 CNS 103% | PC-3 prostate 90.5% | SK-MEL-5 melanoma 95% | UACC-62 melanoma 86.1% | LOX IMVI melanoma 89.1% | SK-MEL-28 melanoma 109%

O=C(N/N=C/c1c(Cl)cccc1Cl)c1ccccc1Nc1ccnc(C(F)(F)F)c1
inactive: HCT-15 colon 64.8% | HT29 colon 90.9% | SNB-19 CNS 68.3% | U251 CNS 67.7% | PC-3 prostate 51% | SK-MEL-5 melanoma 41.2% | UACC-62 melanoma 55.6% | LOX IMVI melanoma 62.3% | SK-MEL-28 melanoma 84.2%

COc1cc2nc(SCc3cc(OC)c(OC)c(OC)c3)n(Cc3ccccc3)c(=O)c2cc1OC
inactive: HCT-15 colon 20.1% | HT29 colon 10.6% | SNB-19 CNS 48.8% | U251 CNS 29% | PC-3 prostate 48.8% | UACC-62 melanoma 23.4% | LOX IMVI melanoma 37.7% | SK-MEL-28 melanoma 39.2%
active: SK-MEL-5 melanoma -8.17%

O=c1c2cccc3c(Nc4ccc(F)cc4)ccc(c32)c2nc3ccccc3n12
inactive: HCT-15 colon 71.1% | HT29 colon 92.6% | SNB-19 CNS 77.6% | U251 CNS 92% | PC-3 prostate 77.2% | SK-MEL-5 melanoma 70.4% | UACC-62 melanoma 67.8% | LOX IMVI melanoma 83.6% | SK-MEL-28 melanoma 103%

CCn1cc(C(=O)O)c(=O)c2cc(F)c(N3CCN(S(=O)(=O)c4cccc5ccccc45)CC3)cc21
inactive: HCT-15 colon 11.1% | SNB-19 CNS 28.8% | U251 CNS 14.2% | UACC-62 melanoma 31.2% | SK-MEL-28 melanoma 59.2%
active: HT29 colon 3.96% | PC-3 prostate 7.82% | SK-MEL-5 melanoma -46% | LOX IMVI melanoma -39%

O=C1c2ccccc2C(=O)c2c(N=Nc3sc(=O)[nH]c3S)cccc21
inactive: HCT-15 colon 94% | HT29 colon 82.9% | SNB-19 CNS 93.4% | PC-3 prostate 89.9% | SK-MEL-5 melanoma 93.4% | UACC-62 melanoma 88.8% | LOX IMVI melanoma 84.9% | SK-MEL-28 melanoma 110%

O=S(=O)(NCCCNc1cc(-c2cn(-c3ccccc3)nc2-c2cccc(O)c2)ccn1)c1ccc(C(F)(F)F)cc1
active: HCT-15 colon 5.17% | HT29 colon 2.83% | SK-MEL-5 melanoma 8.74%
inactive: SNB-19 CNS 51.4% | U251 CNS 36.8% | PC-3 prostate 13.7% | UACC-62 melanoma 27.4% | LOX IMVI melanoma 27.4% | SK-MEL-28 melanoma 21.7%

Cc1cc(C(=O)O)c(N)c(C)n1
inactive: HCT-15 colon 100% | HT29 colon 112% | SNB-75 CNS 89.4% | SNB-19 CNS 110% | PC-3 prostate 96.4% | SK-MEL-5 melanoma 115% | LOX IMVI melanoma 94.7% | SK-MEL-28 melanoma 117%

COc1ccc(/C=C/c2cc(N3CCOCC3)c3cc(F)c(F)cc3n2)cc1OC
active: LOX IMVI melanoma 1.22%
inactive: HCT-15 colon 30% | HT29 colon 38.9% | SNB-75 CNS 48% | SNB-19 CNS 48.8% | PC-3 prostate 38.7% | SK-MEL-5 melanoma 26.2% | UACC-62 melanoma 19.9% | SK-MEL-28 melanoma 51.4%

O=C(NCCc1c[nH]c2ccccc12)C1Cc2ccccc2CN1C(=O)c1ccco1 (stereo not drawn)
inactive: HCT-15 colon 111% | HT29 colon 114% | SNB-19 CNS 112% | U251 CNS 98.5% | PC-3 prostate 96.9% | SK-MEL-5 melanoma 95.6% | LOX IMVI melanoma 94.9% | SK-MEL-28 melanoma 116%

COc1cccc(C2CC(=O)Nc3c2c(C)nn3-c2nc3ccccc3[nH]2)c1OC (stereo not drawn)
inactive: HCT-15 colon 59.4% | HT29 colon 86.6% | SNB-19 CNS 87.1% | U251 CNS 63.6% | PC-3 prostate 62.8% | SK-MEL-5 melanoma 60.1% | UACC-62 melanoma 51.3% | LOX IMVI melanoma 54.2% | SK-MEL-28 melanoma 79.5%

COc1ccc(-c2nc3sccn3c2-c2ccnc(NCCCNS(=O)(=O)c3ccc4ccccc4c3)n2)cc1
inactive: HCT-15 colon 44.9% | HT29 colon 44.1% | SNB-19 CNS 86.1% | U251 CNS 67.3% | PC-3 prostate 66.8% | SK-MEL-5 melanoma 42.3% | UACC-62 melanoma 54.5% | LOX IMVI melanoma 53.9% | SK-MEL-28 melanoma 80%

CCOC(=O)/C=C\C(=O)NC(N)=O
inactive: HCT-15 colon 99.9% | HT29 colon 104% | SNB-19 CNS 106% | U251 CNS 94% | PC-3 prostate 83.5% | SK-MEL-5 melanoma 105% | UACC-62 melanoma 99.3% | LOX IMVI melanoma 91.8% | SK-MEL-28 melanoma 118%

COC(=O)c1ccc(C)cc1
inactive: HCT-15 colon 105% | HT29 colon 98.6% | SNB-19 CNS 115% | U251 CNS 94.9% | PC-3 prostate 97.5% | SK-MEL-5 melanoma 103% | UACC-62 melanoma 106% | LOX IMVI melanoma 99.5% | SK-MEL-28 melanoma 113%

Cc1cc(-c2ccccc2)c(C)n1Cc1ccc(Cl)cc1
inactive: HCT-15 colon 32.8% | HT29 colon 13.8% | SNB-19 CNS 61% | U251 CNS 25% | PC-3 prostate 57.3% | SK-MEL-5 melanoma 40.7% | UACC-62 melanoma 40.7% | LOX IMVI melanoma 45% | SK-MEL-28 melanoma 55.8%

CN(C)c1nc(N)c(N=O)c(N)n1
inactive: HCT-15 colon 111% | HT29 colon 117% | SNB-19 CNS 112% | U251 CNS 103% | PC-3 prostate 99.4% | SK-MEL-5 melanoma 110% | UACC-62 melanoma 103% | LOX IMVI melanoma 99.1% | SK-MEL-28 melanoma 114%

Nc1c(C(=O)c2ccc(F)cc2)sc2nc3c(cc12)CCCC3
inactive: HCT-15 colon 58.4% | HT29 colon 66% | SNB-75 CNS 85.8% | SNB-19 CNS 95.4% | PC-3 prostate 80.7% | SK-MEL-5 melanoma 89.2% | UACC-62 melanoma 75% | LOX IMVI melanoma 75.8% | SK-MEL-28 melanoma 76.8%

CCN(CC)CCCC(C)N=c1cc(Nc2cc(=NC(C)CCCN(CC)CC)c3cc(OC)ccc3o2)oc2ccc(OC)cc12 (stereo not drawn)
active: HCT-15 colon -16.7% | HT29 colon -42% | SNB-19 CNS 2.11% | U251 CNS -57.6% | PC-3 prostate -26.4% | SK-MEL-5 melanoma -97.8% | UACC-62 melanoma -72.5% | LOX IMVI melanoma -77.7% | SK-MEL-28 melanoma -94.6%

CCC(c1ccc(OC)cc1)C(CC)c1ccc(OCC[N+](C)(C)C)cc1 (stereo not drawn)
inactive: HCT-15 colon 91.5% | HT29 colon 28.4% | SNB-19 CNS 19.3% | U251 CNS 18.9% | PC-3 prostate 45.3% | SK-MEL-5 melanoma 15.4% | UACC-62 melanoma 30.3% | LOX IMVI melanoma 42.9% | SK-MEL-28 melanoma 45.1%

O=C(CCl)NCCNc1nccc(Nc2ccc(S(=O)(=O)Nc3ccccn3)cc2)n1
active: HCT-15 colon 4.99% | HT29 colon 4.37% | U251 CNS -68.1% | SK-MEL-5 melanoma -41.6% | UACC-62 melanoma 5.42% | LOX IMVI melanoma -64.1%
inactive: SNB-19 CNS 17.4% | PC-3 prostate 36.3% | SK-MEL-28 melanoma 38%
